# Assays:
# [1] = target: Tyrosine-protein kinase SYK (Homo sapiens) (UniProt P43405); conditions: at 10 µM
# [2] = target: T1, Mitogen-activated protein kinase kinase kinase 7 (Homo sapiens) (UniProt O43318); conditions: at 10 µM
# T1 sequence (whole entry): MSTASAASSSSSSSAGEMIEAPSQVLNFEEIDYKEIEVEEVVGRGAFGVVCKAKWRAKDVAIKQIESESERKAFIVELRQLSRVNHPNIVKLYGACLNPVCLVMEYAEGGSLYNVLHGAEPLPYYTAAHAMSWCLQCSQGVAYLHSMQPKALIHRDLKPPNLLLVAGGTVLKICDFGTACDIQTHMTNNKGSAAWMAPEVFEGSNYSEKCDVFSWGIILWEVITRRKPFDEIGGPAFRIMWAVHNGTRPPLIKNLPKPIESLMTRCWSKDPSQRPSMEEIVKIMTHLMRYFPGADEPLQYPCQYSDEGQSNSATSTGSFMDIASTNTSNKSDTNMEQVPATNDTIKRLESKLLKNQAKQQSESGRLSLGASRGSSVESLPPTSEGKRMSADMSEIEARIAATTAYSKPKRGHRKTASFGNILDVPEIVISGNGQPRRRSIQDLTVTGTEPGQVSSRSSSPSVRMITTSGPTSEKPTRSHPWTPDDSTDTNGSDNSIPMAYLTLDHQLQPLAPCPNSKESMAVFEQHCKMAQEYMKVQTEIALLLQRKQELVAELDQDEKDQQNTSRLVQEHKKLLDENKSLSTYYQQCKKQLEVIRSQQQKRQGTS
# [3] = target: T2, Serine/threonine-protein kinase TAO1 (Homo sapiens) (UniProt Q7L7X3); conditions: at 10 µM
# T2 sequence (whole entry): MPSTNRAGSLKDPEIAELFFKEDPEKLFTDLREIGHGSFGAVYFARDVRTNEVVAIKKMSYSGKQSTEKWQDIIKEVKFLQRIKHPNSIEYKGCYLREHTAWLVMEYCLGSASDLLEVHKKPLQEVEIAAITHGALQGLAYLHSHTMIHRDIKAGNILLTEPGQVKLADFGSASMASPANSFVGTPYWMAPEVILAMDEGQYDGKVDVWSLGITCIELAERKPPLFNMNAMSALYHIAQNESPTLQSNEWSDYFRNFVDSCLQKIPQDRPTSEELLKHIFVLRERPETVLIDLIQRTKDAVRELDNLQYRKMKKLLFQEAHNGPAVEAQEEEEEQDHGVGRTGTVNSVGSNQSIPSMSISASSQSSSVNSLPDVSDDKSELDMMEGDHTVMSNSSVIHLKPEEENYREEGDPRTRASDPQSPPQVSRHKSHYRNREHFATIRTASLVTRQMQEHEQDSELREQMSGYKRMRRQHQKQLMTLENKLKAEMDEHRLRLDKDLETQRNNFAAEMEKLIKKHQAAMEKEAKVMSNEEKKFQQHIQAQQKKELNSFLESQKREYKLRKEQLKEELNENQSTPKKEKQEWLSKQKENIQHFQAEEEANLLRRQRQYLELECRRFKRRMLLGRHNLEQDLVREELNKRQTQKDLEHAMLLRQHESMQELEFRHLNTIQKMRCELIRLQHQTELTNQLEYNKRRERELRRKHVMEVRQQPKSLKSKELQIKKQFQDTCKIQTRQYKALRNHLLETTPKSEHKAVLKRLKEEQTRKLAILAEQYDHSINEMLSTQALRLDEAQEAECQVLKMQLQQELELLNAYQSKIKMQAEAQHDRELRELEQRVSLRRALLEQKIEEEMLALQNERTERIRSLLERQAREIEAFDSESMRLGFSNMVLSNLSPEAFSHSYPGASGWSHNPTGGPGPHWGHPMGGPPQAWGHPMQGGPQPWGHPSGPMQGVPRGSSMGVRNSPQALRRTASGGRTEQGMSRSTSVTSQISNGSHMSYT
# [4] = target: T3, Serine/threonine-protein kinase TAO2 (Homo sapiens) (UniProt Q9UL54); conditions: at 10 µM
# T3 sequence (whole entry): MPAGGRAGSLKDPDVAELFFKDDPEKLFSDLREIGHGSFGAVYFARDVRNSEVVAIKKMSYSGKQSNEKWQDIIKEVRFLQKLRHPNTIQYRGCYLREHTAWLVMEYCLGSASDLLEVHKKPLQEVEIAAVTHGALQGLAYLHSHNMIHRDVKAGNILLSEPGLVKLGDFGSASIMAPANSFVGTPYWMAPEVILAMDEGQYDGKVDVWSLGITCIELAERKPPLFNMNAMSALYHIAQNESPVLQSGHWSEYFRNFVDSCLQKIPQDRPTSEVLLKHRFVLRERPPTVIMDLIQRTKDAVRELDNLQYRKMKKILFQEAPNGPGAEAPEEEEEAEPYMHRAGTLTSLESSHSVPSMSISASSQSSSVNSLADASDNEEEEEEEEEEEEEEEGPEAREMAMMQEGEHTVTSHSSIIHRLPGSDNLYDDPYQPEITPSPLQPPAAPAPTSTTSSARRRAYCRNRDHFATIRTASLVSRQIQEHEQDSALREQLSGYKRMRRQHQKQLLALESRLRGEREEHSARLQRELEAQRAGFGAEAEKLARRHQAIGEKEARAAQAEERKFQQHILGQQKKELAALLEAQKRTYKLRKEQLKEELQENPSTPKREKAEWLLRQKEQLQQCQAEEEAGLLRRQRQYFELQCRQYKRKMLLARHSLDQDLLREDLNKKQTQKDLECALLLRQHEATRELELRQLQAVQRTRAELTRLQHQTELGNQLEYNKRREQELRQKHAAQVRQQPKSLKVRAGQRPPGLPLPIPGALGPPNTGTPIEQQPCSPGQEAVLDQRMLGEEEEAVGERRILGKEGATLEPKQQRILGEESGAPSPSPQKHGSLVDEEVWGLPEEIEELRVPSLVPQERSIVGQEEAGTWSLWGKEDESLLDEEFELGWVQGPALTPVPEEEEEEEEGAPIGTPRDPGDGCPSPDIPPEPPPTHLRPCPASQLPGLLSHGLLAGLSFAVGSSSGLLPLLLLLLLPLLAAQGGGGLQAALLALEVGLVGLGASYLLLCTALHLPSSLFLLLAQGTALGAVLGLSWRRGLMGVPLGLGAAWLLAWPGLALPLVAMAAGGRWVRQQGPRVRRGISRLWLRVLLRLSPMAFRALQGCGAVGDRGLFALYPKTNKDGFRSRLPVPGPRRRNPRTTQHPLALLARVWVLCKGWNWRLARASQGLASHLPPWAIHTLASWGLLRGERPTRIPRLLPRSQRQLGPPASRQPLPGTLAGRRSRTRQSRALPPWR
# [5] = target: T4, Serine/threonine-protein kinase TAO3 (Homo sapiens) (UniProt Q9H2K8); conditions: at 1 µM
# T4 sequence (whole entry): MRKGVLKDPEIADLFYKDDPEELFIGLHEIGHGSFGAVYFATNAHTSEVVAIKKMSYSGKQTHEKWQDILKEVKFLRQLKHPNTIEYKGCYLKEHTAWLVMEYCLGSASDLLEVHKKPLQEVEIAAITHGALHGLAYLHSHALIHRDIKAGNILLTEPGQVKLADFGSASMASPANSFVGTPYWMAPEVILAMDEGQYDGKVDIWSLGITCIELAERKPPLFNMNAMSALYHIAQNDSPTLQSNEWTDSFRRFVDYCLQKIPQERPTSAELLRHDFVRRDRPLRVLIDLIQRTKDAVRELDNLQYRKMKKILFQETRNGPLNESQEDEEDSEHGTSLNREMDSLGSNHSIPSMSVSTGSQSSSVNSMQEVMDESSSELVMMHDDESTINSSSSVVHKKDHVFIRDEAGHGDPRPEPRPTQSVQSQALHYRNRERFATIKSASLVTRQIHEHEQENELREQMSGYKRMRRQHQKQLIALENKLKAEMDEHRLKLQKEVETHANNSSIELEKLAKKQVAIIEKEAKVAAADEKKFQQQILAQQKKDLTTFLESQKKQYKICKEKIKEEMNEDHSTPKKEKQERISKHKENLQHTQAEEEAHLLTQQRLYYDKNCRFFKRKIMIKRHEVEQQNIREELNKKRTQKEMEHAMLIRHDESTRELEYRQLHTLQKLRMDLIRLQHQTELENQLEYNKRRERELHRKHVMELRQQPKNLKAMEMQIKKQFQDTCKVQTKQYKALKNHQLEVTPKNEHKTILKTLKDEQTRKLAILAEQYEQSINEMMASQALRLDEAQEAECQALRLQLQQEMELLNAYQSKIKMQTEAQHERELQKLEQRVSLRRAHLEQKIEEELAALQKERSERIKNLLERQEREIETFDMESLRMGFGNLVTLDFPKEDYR
# [6] = target: T4, Serine/threonine-protein kinase TAO3 (Homo sapiens); conditions: at 10 µM
# [7] = target: T5, Serine/threonine-protein kinase TBK1 (Homo sapiens) (UniProt Q9UHD2); conditions: at 1 µM
# T5 sequence (whole entry): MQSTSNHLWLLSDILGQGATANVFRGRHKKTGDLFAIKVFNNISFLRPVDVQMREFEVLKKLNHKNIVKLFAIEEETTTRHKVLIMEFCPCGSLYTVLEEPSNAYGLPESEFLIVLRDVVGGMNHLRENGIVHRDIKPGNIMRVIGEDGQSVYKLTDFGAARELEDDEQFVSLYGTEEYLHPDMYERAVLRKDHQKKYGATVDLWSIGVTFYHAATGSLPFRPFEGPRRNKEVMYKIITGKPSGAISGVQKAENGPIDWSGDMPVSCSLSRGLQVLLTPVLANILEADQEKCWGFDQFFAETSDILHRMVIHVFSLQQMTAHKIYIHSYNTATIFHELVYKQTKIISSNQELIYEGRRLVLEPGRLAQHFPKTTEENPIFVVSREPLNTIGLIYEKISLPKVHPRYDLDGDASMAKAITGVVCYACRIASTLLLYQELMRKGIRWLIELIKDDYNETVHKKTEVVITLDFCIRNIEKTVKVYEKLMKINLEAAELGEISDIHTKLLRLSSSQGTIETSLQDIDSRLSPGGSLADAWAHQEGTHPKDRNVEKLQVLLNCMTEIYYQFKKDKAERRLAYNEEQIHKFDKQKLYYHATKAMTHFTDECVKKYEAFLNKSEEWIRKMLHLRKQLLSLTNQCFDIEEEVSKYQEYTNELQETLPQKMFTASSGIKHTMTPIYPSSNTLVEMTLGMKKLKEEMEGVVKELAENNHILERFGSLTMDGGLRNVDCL
compound,measurement,setting,value
N#CC(C#N)=C(N)/C(C#N)=C/c1ccc(O)cc1,residual activity,[1],74%
same,residual activity,[2],89%
same,residual activity,[3],81%
same,residual activity,[4],87%
same,residual activity,[5],99%
same,residual activity,[6],85%
same,residual activity,[7],82%

# From ChEMBL document CHEMBL2218924, “A broad activity screen in support of a chemogenomic map for kinase signalling research and drug discovery” (Biochem J, 2013)
